Bioassay records deposited in PubChem by several laboratories.
TLR4 MyD88 comp: inhibitors of TLR4-MyD88 association in cells, primary screen, cell-based, HeLa CL3-4, BLA complementation, FRET ratio; 200,000 compounds, 0.18% hits; HeLa CL3-4 TLR4/MyD88 BLA complementation; Toll-like receptor 4 (Homo sapiens) + Myeloid differentiation primary response protein …; inhibition, % at 8.4 µM; in the data active = inhibition above about 25%
TLR9-MyD88 block: inhibitors of TLR9-MyD88 association in cells, primary screen, cell-based, CHO, BLA complementation, fluorescence; CCF4 FRET ratio; 340,000 compounds, 0.21% hits; inhibition, % at 4.98 µM; Toll-like receptor 9 (Homo sapiens) + Myeloid differentiation primary response protein …;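 active = inhibition above the mean over all tested compounds plus 3 SD, cut at about 21% in these data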
HSF1 inhib: HSF1 inhibitors in luciferase reporter cells, primary screen, cell-based, NIH3T3, luminescence; NIH3T3-HGL HSE-luciferase, MG132-induced, luminescence 8 h; active compounds read low; activity change, negative = inhibition, % at 7.5 µM (by protocol); 300,000 compounds, 0.77% hits; AID 2098, 2009;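 active = more than half of replicate wells show activity change below -50%, luminescence cut by over half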;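 note: luciferase reports HSF-1 transcriptional activity via heat shock element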
HSF1 activator: HSF-1 activators, primary screen, NIH3T3-HGL cells, MG132 stress, luminescence, single point. 300,000 compounds, 1.7% hits. activation, % at 9 µM. NIH3T3-HGL HSF-1 luciferase reporter, 8 h; 100% = twice DMSO control signal;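 active = mean replicate activation of at least 50% with a set share of replicates each reaching 50%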
NOD2 RIPK2 PPI: NOD2-RIPK2 binding disruptors in cells, primary screen, fluorescence, CHO cells, BLA complementation; Receptor-interacting serine/threonine-protein kinase 2 (Homo sapiens), O43353; CCF4 ratio; inhibition, % at 4.98 µM; 360,000 compounds, 0.38% hits; AID 624267, 2012; in the data active = inhibition above about 21%
Target sequence (O43353 whole entry, looked up): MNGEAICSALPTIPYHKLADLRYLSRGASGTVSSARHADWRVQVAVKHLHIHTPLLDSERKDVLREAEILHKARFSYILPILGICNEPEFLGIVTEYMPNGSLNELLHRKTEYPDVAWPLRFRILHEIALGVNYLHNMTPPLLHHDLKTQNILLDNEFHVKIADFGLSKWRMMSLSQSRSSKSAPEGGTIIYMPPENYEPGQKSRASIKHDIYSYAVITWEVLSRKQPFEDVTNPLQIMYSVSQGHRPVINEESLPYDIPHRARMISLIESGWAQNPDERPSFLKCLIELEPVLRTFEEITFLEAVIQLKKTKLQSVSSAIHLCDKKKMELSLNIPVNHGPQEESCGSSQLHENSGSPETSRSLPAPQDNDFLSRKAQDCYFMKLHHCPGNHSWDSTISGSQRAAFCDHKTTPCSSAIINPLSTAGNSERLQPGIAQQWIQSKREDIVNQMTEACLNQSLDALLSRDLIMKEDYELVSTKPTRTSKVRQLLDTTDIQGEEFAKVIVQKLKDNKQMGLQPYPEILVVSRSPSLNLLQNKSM
Hits are given with their value; 0 = inactive; - = no result shown. Hits are enriched below; roughly 2.4% of the tested compounds scored in any of these assays.

SMILES	TLR4 MyD88 comp	TLR9-MyD88 block	HSF1 inhib	HSF1 activator	NOD2 RIPK2 PPI
CCS(=O)(=O)Nc1ccc(C2=NN(C(=S)Nc3ccccc3)C(c3ccco3)C2)cc1 (stereo not drawn)	0	0	0	0	0
COc1ccc(C=O)c(-c2c(CCO)sc3ccccc23)c1	-	-	-	-	0
COc1ccc(C/C(C)=N/NC(=S)Nc2ccc(C(C)C)cc2)cc1	0	0	0	0	0
CCOc1ccc(NC(=O)c2ccco2)c([N+](=O)[O-])c1	0	0	0	54.4	0
O=C(COC(=O)Cc1cccc(F)c1)NCCc1ccccc1	-	0	-	-	0
CCCCN(C)CC(O)Cn1cc(/C=C/C(=O)c2ccc(OCC)cc2)c2ccccc21 (stereo not drawn)	-	-	0	0	-
CCc1nc(SCCO)c2oc3ccccc3c2n1	0	0	0	0	0
C=CCC1(C(=O)NCCO)CCN(C(=O)OC(C)(C)C)CC1	-	0	-84.5	0	0
O=C1C=C(Nc2ccc(O)cc2)C(=O)c2ccccc21	-	0	0	64	0
O=C(N/N=C/c1ccc([N+](=O)[O-])s1)c1ccncc1	0	0	0	60.5	0
NC(=O)c1ccccc1NC(=O)c1ccc2ccccc2c1	-	0	0	66	0
O=C(CS(=O)c1ccc(C(F)(F)F)cc1[N+](=O)[O-])Oc1ccccc1 (stereo not drawn)	0	0	0	238	0
COc1ccc(CNC(=O)c2ccc(N(C)S(=O)(=O)c3ccc(C)cc3)cc2)cc1	-	0	0	0	0
O=C(CNS(=O)(=O)c1ccccc1F)Nc1ccc(N2CCOCC2)cc1	0	0	-88	0	0
Cc1ccc(-c2cn3nc(-c4ccccc4)c(-c4ccccc4)nc3n2)cc1	-	-	0	0	0
CC(=O)Nc1ccc(Oc2ccccc2)cc1	-	0	0	0	0
O=C(/C=C/c1cccc([N+](=O)[O-])c1)n1cnc2ccccc21	0	-	0	231.2	0
Cc1ccc(C(=O)N2c3ccccc3CC2C)o1 (stereo not drawn)	0	0	0	54	0
COc1cccc(-c2nn(C)c3sc(C(=O)Nc4ccc5c(c4)OCCO5)cc23)c1	0	0	0	55	0
CC(C)c1ccc(C(=O)NCCCN2CCOCC2)cc1	-	0	0	0	0
COc1ccc(CC(C)N2CCN(Cc3ccccc3)CC2)cc1OC (stereo not drawn)	-	0	0	0	0
O=c1c(=Nc2ccccc2O)c(=O)c2ccccc12	0	0	0	55	0
Cc1ccccc1C(=O)NC(=S)Nc1ccccc1[N+](=O)[O-]	0	0	0	58	0
O=C(CSc1nc2ccccc2[nH]1)NC(=O)NCc1ccco1	0	0	0	0	0
O=C(Nc1cccc(Br)c1)c1ccc(OC2CSC2)cc1	0	-	0	51	-
SMILES	TLR4 MyD88 comp	TLR9-MyD88 block	HSF1 inhib	HSF1 activator	NOD2 RIPK2 PPI
COc1ccc2c(c1)c(/C=N/Nc1nc3ccccc3[nH]1)c(C)n2C	-	0	0	206.2	0
CCOC(=O)C1(C)CCCN(C(=O)c2ccc(-c3ccccc3)cc2)C1 (stereo not drawn)	-	-	-	-	0
N#Cc1ccc(C#Cc2ccc3oc4ccccc4c(=O)c3c2)cc1	-	0	-	-	0
O=C(NCC(=O)N1CC=C(c2ccccc2)CC1)c1ccc(F)cc1	-	0	-	-	0
O=C(O)C1CCCCC1C(=O)Nc1ccc2c(c1)CCC2 (stereo not drawn)	0	0	0	122.7	0
Cc1ccc(CCNC(=O)C2CCN(S(=O)(=O)c3ccc4c(c3)NC(=O)CO4)CC2)cc1	-	0	0	68	0
CCOc1ccc(NC(=O)c2ccccc2CO)cc1	0	0	0	0	0
CCN(CC(=O)Nc1c(F)cccc1F)C(=O)Cc1ccc(S(=O)(=O)N2CCOCC2)s1	-	0	-	-	0
O=C(CNS(=O)(=O)c1ccc(Br)s1)NCc1ccccc1	-	0	0	68.9	0
CCOC(=O)Cn1c(=O)oc2cc(S(=O)(=O)NCCC(C)C)ccc21	0	0	-69.9	0	0
Cc1cccc(NCc2nc3ccccc3n2C)c1	0	0	0	0	0
Cc1ccc(NC(=S)N=Nc2c(O)n(C)c3ccc(S(=O)(=O)N4CCOCC4)cc23)cc1	0	0	0	58	0
O=C(/C=C/c1ccc(Cl)c(Cl)c1)NC1=NCCS1	0	0	0	53.8	0
COCCNC(=O)Cn1ccc2cc(S(=O)(=O)N3CCCCCC3)ccc21	-	0	0	0	0
Cc1cccc(C)c1NC(=S)N/N=C/c1c(Cl)cccc1Cl	0	0	0	0	0
O=C(NC1CCSc2ccccc21)c1cccc(S(=O)(=O)N2CCOCC2)c1 (stereo not drawn)	-	0	0	0	0
O=C(O)c1cccc(-c2csc(C(O)c3ccccc3)n2)c1 (stereo not drawn)	-	-	-	-	0
Cc1nc(-c2ccc(F)cc2)c(CC(=O)N2CCN(S(=O)(=O)c3cccc([N+](=O)[O-])c3)CC2)s1	-	0	-	-	0
Oc1ccc(-c2csc(Nc3ncccn3)n2)cc1O	0	0	0	89	0
CC(=O)NCCC(=O)N(Cc1ccccc1)c1nc2c(C)cccc2s1	-	0	0	0	0
CCNC(=O)C1(C)CCCN1Cc1cccc(C(F)(F)F)c1 (stereo not drawn)	-	-	-	-	0
CCc1ccc(C(=O)COC(=O)CNC(=O)c2cccs2)cc1	0	0	-86	0	0
COc1ccccc1/C=C(\C)C(=O)c1c(C)cc(C)[nH]c1=O	-	0	0	57	0
Cc1ccc(C(=O)N/N=C/c2ccc([N+](=O)[O-])s2)cc1	0	0	-69.5	0	0
NC(=O)Cc1ccc(C(=O)c2ccc(Cl)cc2)s1	0	0	-64	0	0
SMILES	TLR4 MyD88 comp	TLR9-MyD88 block	HSF1 inhib	HSF1 activator	NOD2 RIPK2 PPI
CC1CCN(c2ccc(-c3cccc(NC(=O)C(F)(F)F)c3)nn2)CC1	-	0	-82	0	0
O=C(N/N=C/c1ccc([N+](=O)[O-])s1)c1cccc(Br)c1	0	0	0	0	0
COc1ccccc1NC(=O)C(C)OC(=O)C1CCN(S(=O)(=O)c2ccccc2C(F)(F)F)CC1 (stereo not drawn)	-	0	-	-	0
Fc1ccc(-c2cn3cc(C(F)(F)F)cc(Cl)c3n2)cc1	0	0	0	82.8	0
CC(C)C[C@H](NC(=O)N1CCn2c1nc1ccccc12)C(=O)NC1CCCCC1	-	0	0	0	0
COC(=O)c1ccc(/C=C/c2nc3ccccc3c(=O)[nH]2)cc1	-	0	0	62	0
O=c1[nH]cnc2c1sc1nc(C(F)F)cc(-c3ccccc3)c12	-	0	-	-	0
CCN(CC(=O)NCc1cccs1)C(=O)COc1ccc(C(C)=O)cc1	-	0	-	-	0
Cc1ccc(Nc2nc(-c3ccccc3)c(CC(=O)O)s2)cc1	0	0	0	63	0
